Reference: PubChem BioAssay
Calls of active or inactive are those of the source. Rule as the data show it, unless noted: active = inhibition above about 44%; inactive = the rest.

Experiments:
[1] = StAR promoter reporter inhibitors, counter-screen for LRH-1 inverse agonist project, cell-based, luminescence, high throughput (AID 651611; in the data active = inhibition above about 28%); conditions: StAR promoter luciferase reporter counterscreen, at 3.6 µM, stronger effect = higher value
[2] = target: Nuclear receptor subfamily 5 group A member 2 (Homo sapiens) (UniProt O00482); experiment: NR5A2 activity suppression in reporter cells – cell-based, luminescence, confirmation (AID 651613; in the data active = inhibition above about 42%;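 also: HEK293T cells co-transfected with LRH-1 and StAR promoter luciferase reporter; 0% = vehicle wells and 100% = parental cells lacking receptor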); conditions: cell-based LRH-1 luciferase reporter, inverse agonism; at 3.6 µM; stronger effect = higher value
[3] = target: Steroidogenic factor 1 (Homo sapiens) (UniProt Q13285); experiment: inverse agonism at SF1 nuclear receptor – cell-based, luminescence, high throughput, counter-screen for LRH-1 inverse agonist project (AID 651614); conditions: cell-based SF1 luciferase reporter, at 3.6 µM, stronger effect = higher value;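 also: cells cotransfected with StAR promoter reporter and SF1 expression vector; 0% = vehicle on cells with receptor and 100% = vehicle on cells lacking receptor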
[4] = compounds suppressing VP16-driven luciferase signal – cell-based, luminescence, high throughput, counter-screen for LRH-1 inverse agonist project (AID 651615; in the data active = inhibition above about 33%); conditions: Gal4-VP16 luciferase reporter cells, at 3.6 µM, stronger effect = higher value

Chain of Steroidogenic factor 1 (Homo sapiens) (Q13285 whole entry, looked up, the tested form may be a part): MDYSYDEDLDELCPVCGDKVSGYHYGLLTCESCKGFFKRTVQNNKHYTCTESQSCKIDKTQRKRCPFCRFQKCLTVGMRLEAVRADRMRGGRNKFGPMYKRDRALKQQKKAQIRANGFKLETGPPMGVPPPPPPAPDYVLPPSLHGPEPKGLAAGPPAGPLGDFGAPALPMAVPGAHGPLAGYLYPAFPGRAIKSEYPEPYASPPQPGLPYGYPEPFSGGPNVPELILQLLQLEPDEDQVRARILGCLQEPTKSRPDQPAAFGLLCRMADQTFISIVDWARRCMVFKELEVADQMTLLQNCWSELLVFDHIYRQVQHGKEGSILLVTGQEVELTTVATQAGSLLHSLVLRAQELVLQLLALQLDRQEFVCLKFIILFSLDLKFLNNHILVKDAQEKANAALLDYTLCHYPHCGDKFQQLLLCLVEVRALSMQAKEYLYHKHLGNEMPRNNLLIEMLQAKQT
Chain of Nuclear receptor subfamily 5 group A member 2 (Homo sapiens) (O00482 whole entry, looked up): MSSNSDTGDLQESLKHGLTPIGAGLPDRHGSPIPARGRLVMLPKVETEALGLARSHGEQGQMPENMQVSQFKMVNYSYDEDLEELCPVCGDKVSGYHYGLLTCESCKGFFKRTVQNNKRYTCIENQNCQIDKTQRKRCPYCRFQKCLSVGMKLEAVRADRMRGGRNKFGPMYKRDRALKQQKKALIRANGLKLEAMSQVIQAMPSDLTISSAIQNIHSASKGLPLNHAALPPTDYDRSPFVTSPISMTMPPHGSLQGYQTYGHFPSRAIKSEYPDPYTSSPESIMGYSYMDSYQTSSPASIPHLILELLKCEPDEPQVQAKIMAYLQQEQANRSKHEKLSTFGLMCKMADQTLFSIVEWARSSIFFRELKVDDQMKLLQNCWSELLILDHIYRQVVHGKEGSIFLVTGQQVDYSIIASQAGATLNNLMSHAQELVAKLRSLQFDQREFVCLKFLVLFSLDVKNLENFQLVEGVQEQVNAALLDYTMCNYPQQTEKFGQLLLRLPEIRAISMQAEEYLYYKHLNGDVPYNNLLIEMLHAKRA

SMILES	inhibition [1]	inhibition [2]	inhibition [3]	inhibition [4]
C=CC(=O)N1C/C(=C/c2ccc(F)cc2)C(=O)/C(=C\c2ccc(F)cc2)C1	27.1% (inactive)	80% (active)	86.7% (active)	63% (active)
CC(NC(=O)c1ccc([N+](=O)[O-])o1)C1CC2CCC1C2 (stereo unspecified)	3.5% (inactive)	49.1% (active)	44.2% (active)	10.8% (inactive)
Cc1cc2ncn(/N=C/c3ccc([N+](=O)[O-])s3)c2cc1C	12.7% (inactive)	60% (active)	58.6% (active)	-1.24% (inactive)
CC(Cl)C(=O)Nc1ncc(C(F)(F)F)cc1Cl (stereo unspecified)	13.3% (inactive)	58.9% (active)	51.3% (active)	-7.63% (inactive)
O=C(CSc1nnc(Cc2cccs2)n1Cc1ccco1)Nc1ccc(Cl)cc1Cl	9.49% (inactive)	51.8% (active)	47.5% (active)	19.1% (inactive)
CCn1c(=S)sc2c(=O)n(CC(=O)Nc3ccc(Cl)cc3)c(C)nc21	6.76% (inactive)	55.2% (active)	46.7% (active)	19.1% (inactive)
Cc1cc(NCCCCCCCNc2cc(C)nc3cc([N+](=O)[O-])ccc23)c2ccc([N+](=O)[O-])cc2n1	-0.67% (inactive)	26.2% (inactive)	40.3% (inactive)	39.7% (active)
CCCc1cc(=O)oc2cc(C)cc(OCC(=O)NC3CC3)c12	2.08% (inactive)	59.5% (active)	62.1% (active)	-6.08% (inactive)
CCOc1ccc(CCNC(=O)COC(=O)CCc2cc(OC)c(OC)c(OC)c2)cc1OCC	2.32% (inactive)	50.1% (active)	47.2% (active)	2.92% (inactive)
CC(C(=O)OCC(=O)Nc1ccc2c(c1)OCO2)N1C(=O)c2ccccc2C1=O (stereo unspecified)	-2.26% (inactive)	49.2% (active)	48.2% (active)	-12.4% (inactive)
COc1ccc(-c2cc(NC=O)c3ncc(-c4ccc(OC)c(OC)c4)n3c2)c(OC)c1	65.5% (active)	53.5% (active)	62% (active)	2.18% (inactive)
O=C(NCc1cccnc1)c1cccc2c1C(=O)N(C1CCCCC1)C2	12.8% (inactive)	48.5% (active)	51.5% (active)	-8.24% (inactive)
COc1ccc(NC(=O)COC(=O)Cc2c[nH]c3ccccc23)cc1Cl	18.2% (inactive)	40.9% (inactive)	42.5% (inactive)	-6.87% (inactive)
O=[N+]([O-])c1ccc(N2CCCC2)cc1N1CCCC1	9.77% (inactive)	56.8% (active)	60.4% (active)	8.32% (inactive)
CCN(Cc1ccccc1)c1ccc(/C=N/NC(=O)c2cccc(S(=O)(=O)N3CCOCC3)c2)cc1	24.6% (inactive)	66.8% (active)	62.3% (active)	28% (inactive)
COc1ccccc1-c1nnc2sc(-c3ccc(N(C)C)cc3)nn12	50.1% (active)	31% (inactive)	57.1% (active)	31.2% (active)
O=C(CSc1nc2ccccc2c(=O)n1-c1ccc(F)cc1)Nc1ccc(N2CCOCC2)cc1	2.2% (inactive)	29.5% (inactive)	25.7% (inactive)	6.2% (inactive)
CC1CC(=Cc2ccc(N)cc2)C(=O)O1 (stereo unspecified)	-13.5% (inactive)	41.8% (active)	47.7% (active)	-23.5% (inactive)
Cc1cc(C)c2nc(-c3cccnc3)cc(C(=O)NC(C)c3cnn(C)c3C)c2c1 (stereo unspecified)	10.3% (inactive)	57.6% (active)	50.9% (active)	-13.5% (inactive)
